# Test results from PubChem BioAssay (NCATS).
# Results filed as inconclusive are left out. A call without a number means that no potency is given here. Values without a mark were called inactive. Active and inactive are the calls of the source. Calls follow the shape of the dose curve; as a rule, active = well fitted curve in the direction sought with a large enough effect; inconclusive = small, poorly fitted or top-dose-only effect, or another doubt; inactive = no such curve, though single readings can be large; an effect the other way counts as inactive or inconclusive.
# How the values were obtained:
# [1] = molecular target: Rap guanine nucleotide exchange factor 3 (Homo sapiens) (UniProt O95398); assay: Confirmatory qHTS for agonist of cAMP-regulated guanine nucleotide exchange factor 3 (EPAC1) (AID 1645881);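 also: EPAC1 catalysed release of BODIPY-GDP from Rap1B seen as fluorescence loss; nearly all actives have a fitted effect of over 75% in size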
# Chain of Rap guanine nucleotide exchange factor 3 (Homo sapiens) (O95398 whole entry, looked up): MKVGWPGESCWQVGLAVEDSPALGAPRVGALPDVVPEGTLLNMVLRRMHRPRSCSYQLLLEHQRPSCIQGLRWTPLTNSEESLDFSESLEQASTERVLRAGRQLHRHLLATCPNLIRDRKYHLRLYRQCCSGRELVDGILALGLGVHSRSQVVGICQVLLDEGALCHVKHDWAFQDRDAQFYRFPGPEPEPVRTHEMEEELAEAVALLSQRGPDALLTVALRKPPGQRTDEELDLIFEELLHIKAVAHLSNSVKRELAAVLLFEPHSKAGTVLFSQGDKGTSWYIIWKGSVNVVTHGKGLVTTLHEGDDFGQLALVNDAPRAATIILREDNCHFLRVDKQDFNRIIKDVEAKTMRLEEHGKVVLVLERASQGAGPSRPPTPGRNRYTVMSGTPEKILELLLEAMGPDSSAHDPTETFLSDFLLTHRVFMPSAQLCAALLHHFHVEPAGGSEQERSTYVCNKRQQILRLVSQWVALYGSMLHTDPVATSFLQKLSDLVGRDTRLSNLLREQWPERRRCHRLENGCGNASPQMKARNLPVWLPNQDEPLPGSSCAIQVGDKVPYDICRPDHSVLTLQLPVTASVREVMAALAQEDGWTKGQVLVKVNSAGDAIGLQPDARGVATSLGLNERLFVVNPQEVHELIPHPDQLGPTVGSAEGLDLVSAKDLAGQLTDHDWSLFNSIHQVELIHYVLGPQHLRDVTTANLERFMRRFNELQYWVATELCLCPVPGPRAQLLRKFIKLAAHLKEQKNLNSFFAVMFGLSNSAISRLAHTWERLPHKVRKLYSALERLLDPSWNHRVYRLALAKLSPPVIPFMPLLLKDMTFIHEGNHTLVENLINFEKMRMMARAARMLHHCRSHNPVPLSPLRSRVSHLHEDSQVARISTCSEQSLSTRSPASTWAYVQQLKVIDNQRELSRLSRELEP
# [2] = molecular target: Rap guanine nucleotide exchange factor 4 (Homo sapiens) (UniProt Q8WZA2); assay: Confirmatory qHTS for agonist of cAMP-regulated guanine nucleotide exchange factor 4 (EPAC2) (AID 1645884);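 also: nucleotide exchange releases bodipy-GDP from Rap1 and this lowers its fluorescence; nearly all actives have a fitted effect of over 65% in size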
# Chain of Rap guanine nucleotide exchange factor 4 (Homo sapiens) (Q8WZA2 whole entry, looked up): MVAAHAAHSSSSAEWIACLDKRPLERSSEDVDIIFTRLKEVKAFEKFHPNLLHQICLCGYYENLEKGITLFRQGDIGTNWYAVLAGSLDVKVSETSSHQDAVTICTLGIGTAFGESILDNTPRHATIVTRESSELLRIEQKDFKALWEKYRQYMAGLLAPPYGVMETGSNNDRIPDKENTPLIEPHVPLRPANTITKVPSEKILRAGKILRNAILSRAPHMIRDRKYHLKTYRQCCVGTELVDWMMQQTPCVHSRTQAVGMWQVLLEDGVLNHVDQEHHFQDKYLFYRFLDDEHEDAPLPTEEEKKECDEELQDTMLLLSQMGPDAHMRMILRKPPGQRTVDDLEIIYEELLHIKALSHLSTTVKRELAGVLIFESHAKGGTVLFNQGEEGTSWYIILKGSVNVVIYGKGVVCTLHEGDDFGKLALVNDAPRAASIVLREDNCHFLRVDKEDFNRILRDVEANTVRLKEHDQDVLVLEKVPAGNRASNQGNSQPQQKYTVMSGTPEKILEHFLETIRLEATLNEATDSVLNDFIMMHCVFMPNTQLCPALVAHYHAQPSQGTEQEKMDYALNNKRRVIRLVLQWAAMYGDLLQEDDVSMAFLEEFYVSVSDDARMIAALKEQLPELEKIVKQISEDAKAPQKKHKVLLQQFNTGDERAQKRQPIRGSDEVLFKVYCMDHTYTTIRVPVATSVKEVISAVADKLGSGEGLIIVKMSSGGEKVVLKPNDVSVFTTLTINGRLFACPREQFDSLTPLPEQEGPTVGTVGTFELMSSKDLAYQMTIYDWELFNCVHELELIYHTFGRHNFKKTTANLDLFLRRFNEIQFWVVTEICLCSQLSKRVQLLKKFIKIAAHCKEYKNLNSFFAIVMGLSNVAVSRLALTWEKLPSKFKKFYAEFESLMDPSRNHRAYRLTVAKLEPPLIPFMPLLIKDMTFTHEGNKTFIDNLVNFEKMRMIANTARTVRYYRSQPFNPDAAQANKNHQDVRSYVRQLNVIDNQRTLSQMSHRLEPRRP
# [3] = molecular target: Rap guanine nucleotide exchange factor 4 (Homo sapiens) (UniProt Q8WZA2); assay: Confirmatory qHTS for antagonist of cAMP-regulated guanine nucleotide exchange factor 4 (EPAC2) (AID 1645885); also: nearly all actives have a fitted effect of over 25% in size; also: potency is read from the fitted curve at half-maximal effect
# [4] = molecular target: Rap guanine nucleotide exchange factor 3 (Homo sapiens) (UniProt O95398); assay: Counterscreen qHTS for antagonist of cAMP-regulated guanine nucleotide exchange factor 3 (EPAC1) (AID 1645888);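 also: fluorescence loss as bound BODIPY-GDP is released from Rap1B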
# Outline: (§1)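 Rap1B-BODIPY-GDP 250 nM + GDP 50 uM; cpds 7-pt, final 9.74 nM–152 uM (activator mode) or from 7.32 nM upwards (inhibitor mode); RT; FI 480/540 nm at 5 and 30 min, then ± cAMP, reread.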
# [5] = molecular target: Rap guanine nucleotide exchange factor 3 (Homo sapiens) (UniProt O95398); assay: Counterscreen qHTS for agonist of cAMP-regulated guanine nucleotide exchange factor 3 (EPAC1) (AID 1645889); also: nearly all actives have a fitted effect of over 40% in size
# Outline: as §1
SMILES,Potency [1],activation [2],Potency [3],"activity change, negative = inhibition [4]",activation [5],Potency [2],Potency [4],Potency [5],outcome [3]
COc1ccc(C(C)(NC(C)=O)c2nc(-c3cc(F)cc(F)c3)cs2)cc1 (stereo not given),inactive,"0% [at 17.1 µM, percent relative to cAMP agonist control]",inactive,-9.04% [at 30.8 µM],15% [at 30.8 µM],–,–,–,–
CCOc1ccc(S(=O)(=O)Nc2cc(NS(=O)(=O)c3ccc(OCC)cc3)cc(C(=O)O)c2)cc1,inactive,–,inactive,–,–,inactive,inactive,inactive,–
COc1cccc2sc(N(CCCN(C)C)C(=O)C(c3ccccc3)c3ccccc3)nc12,inactive,"7.29% [at 17.1 µM, percent relative to cAMP agonist control]",inactive,-0.182% [at 30.8 µM],23.9% [at 30.8 µM],–,–,–,–
Cc1cc(-c2ccc(C(C)C)c(S(=O)(=O)N3CCC(C)CC3)c2)on1,inactive,"8.04% [at 17.1 µM, percent relative to cAMP agonist control]",inactive,-17.5% [at 30.8 µM],0.648% [at 30.8 µM],–,–,–,–
O=[N+]([O-])c1ccc(NS(=O)(=O)c2ccc(Cl)c(Cl)c2)cc1,inactive,–,inactive,–,–,inactive,inactive,inactive,–
N#Cc1c(SCC(=O)Nc2cccc(C(F)(F)F)c2)sc2c(O)cc(=O)[nH]c12,inactive,"0% [at 17.1 µM, percent relative to cAMP agonist control]",inactive,-10.8% [at 30.8 µM],17.2% [at 30.8 µM],–,–,–,–
COc1ccc(OCC(=O)NCc2ccc3c(c2)CCN3C(=O)c2cccc(C)c2)cc1,inactive,–,inactive,–,–,inactive,inactive,inactive,–
COc1cccc(C(NC(C)=O)c2ccc3cccnc3c2O)c1 (stereo not given),inactive,–,19 µM (active),–,–,inactive,inactive,inactive,–
Cc1ccc(CNC(=O)c2c[nH]n3c(=O)c(Cc4ccc(Cl)cc4)c(C)nc23)cc1,inactive,–,inactive,–,–,inactive,inactive,inactive,–
O=C(N[C@H](Cc1ccc(Cl)cc1)C(=O)O)OCC1c2ccccc2-c2ccccc21,inactive,"-11.8% [at 17.1 µM, percent relative to cAMP agonist control]",inactive,-5.81% [at 30.8 µM],8.84% [at 30.8 µM],–,–,–,–
Nc1ccc(SC(F)(F)F)cc1C(=O)c1ccccc1,inactive,"-2.87% [at 17.1 µM, percent relative to cAMP agonist control]",inactive,-9.64% [at 30.8 µM],5.87% [at 30.8 µM],–,–,–,–
Cc1ccccc1Cn1nnc2c(=O)[nH]c(C3CCCN(C(=O)c4ccc(C(C)(C)C)cc4)C3)nc21 (stereo not given),inactive,–,inactive,–,–,inactive,inactive,inactive,–
NS(=O)(=O)c1ccc(N/N=C/c2ccccc2C(=O)O)c([N+](=O)[O-])c1,inactive,–,inactive,–,–,inactive,inactive,inactive,–
Cc1ccc(/C=N/N2CCN(Cc3cccc4ccccc34)CC2)o1,inactive,–,inactive,–,–,inactive,inactive,inactive,–
Cc1ccc(C)c(S(=O)(=O)N2CCN(C(=O)CCNC(=O)c3ccc(Br)cc3)CC2)c1,inactive,–,inactive,–,–,inactive,inactive,inactive,–
Cc1[nH]c2ccc(C(=O)OC(C)C(=O)N(C)c3ccccc3)cc2c1C (stereo not given),inactive,–,inactive,–,–,inactive,inactive,inactive,–
COc1ccccc1N(CC(=O)Nc1cc(C)on1)S(=O)(=O)c1ccc(Cl)cc1,inactive,"2.18% [at 17.1 µM, percent relative to cAMP agonist control]",inactive,-8.9% [at 30.8 µM],29.1% [at 30.8 µM],–,–,–,–
COc1ccc(/C=N/NC(=O)c2cc(C(C)(C)C)[nH]n2)cc1COc1ccc(F)cc1F,inactive,"3.4% [at 17.1 µM, percent relative to cAMP agonist control]",inactive,-14.1% [at 30.8 µM],19.8% [at 30.8 µM],–,–,–,–
CCCOC(=O)c1c(NC(=O)C2C3C=CC(C3)C2C(=O)O)sc2c1CCC(C)C2 (stereo not given),inactive,"8.63% [at 17.1 µM, percent relative to cAMP agonist control]",inactive,1.23% [at 30.8 µM],40.1% [at 30.8 µM],–,–,–,–
CCOC(=O)C1=C(N)OC2=C(C(=O)CCC2)C1c1sccc1C (stereo not given),inactive,"4.2% [at 17.1 µM, percent relative to cAMP agonist control]",inactive,-19.9% [at 30.8 µM],-1.77% [at 30.8 µM],–,–,–,–

SMILES,Potency [1],activation [2],Potency [3],"activity change, negative = inhibition [4]",activation [5],Potency [2],Potency [4],Potency [5],outcome [3]
CN(CC(=O)Nc1cccc(F)c1)C(=O)c1cccc(-n2cccc2)c1,inactive,"6.22% [at 17.1 µM, percent relative to cAMP agonist control]",inactive,-8.31% [at 30.8 µM],14.1% [at 30.8 µM],–,–,–,–
COc1ccccc1C(=O)Nc1nnc(SCc2cc(=O)c3ccccc3[nH]2)s1,inactive,–,–,–,–,inactive,inactive,inactive,inactive [at 12.7 µM]
CCC(CC)c1nnc(NC(=O)CSCc2c(C)noc2C)s1,inactive,–,inactive,–,–,inactive,inactive,inactive,–
C=CCn1c(C)cc(C2=NNC(=Nc3ccc(C)cc3)SC2)c1C,inactive,–,inactive,–,–,inactive,inactive,inactive,–
CCOC(=O)C1Nc2ccc(C(F)(F)F)cc2C2C=CCC12 (stereo not given),inactive,"1.4% [at 17.1 µM, percent relative to cAMP agonist control]",inactive,-11.7% [at 30.8 µM],11.6% [at 30.8 µM],–,–,–,–
COC1=C(Nc2ccc(O)cc2)C(=O)c2ccccc2C1=O,inactive,"5% [at 17.1 µM, percent relative to cAMP agonist control]",inactive,4.79% [at 30.8 µM],25.2% [at 30.8 µM],–,–,–,–
CCOc1ccc(C=NNc2ccc(S(=O)(=O)Nc3ccccc3C(=O)O)cc2[N+](=O)[O-])cc1,inactive,"-0.564% [at 17.1 µM, percent relative to cAMP agonist control]",inactive,6.79% [at 30.8 µM],21.3% [at 30.8 µM],–,–,–,–
Cn1c(=O)c2c(SCc3cccnc3)nc(CC(C)(C)C)nc2n(C)c1=O,inactive,"6.82% [at 17.1 µM, percent relative to cAMP agonist control]",inactive,-15.2% [at 30.8 µM],9.84% [at 30.8 µM],–,–,–,–
CC(C)(C)C(=O)Nc1cccc(C(=O)OCc2cc(=O)n3nc(C4CCCCC4)sc3n2)c1,inactive,–,–,–,–,inactive,inactive,inactive,inactive [at 12.7 µM]
CCc1ccc(N=Nc2ccc(O)c3[nH]cnc23)cc1,inactive,–,inactive,–,–,inactive,inactive,inactive,–
O=C(NCc1ccccc1)C(c1ccc(-c2ccccc2)cc1)n1c(=O)c(-c2ccco2)nc2ccccc21 (stereo not given),inactive,"-1.87% [at 17.1 µM, percent relative to cAMP agonist control]",inactive,1.9% [at 30.8 µM],21.4% [at 30.8 µM],–,–,–,–
Cc1ccc(-c2nc3ccc(C)cn3c2Cc2ccccc2C(F)(F)F)cc1,inactive,–,inactive,–,–,inactive,inactive,inactive,–
Cc1ccc2nc(-c3ccco3)c(Cc3cccc(Cl)c3)n2c1,inactive,"2.28% [at 17.1 µM, percent relative to cAMP agonist control]",inactive,-5.77% [at 30.8 µM],14.3% [at 30.8 µM],–,–,–,–
CC1(Cc2cc(Cl)ccc2C(F)(F)F)C(=O)Nc2cc(F)ccc21 (stereo not given),inactive,"5.2% [at 17.1 µM, percent relative to cAMP agonist control]",inactive,-15.8% [at 30.8 µM],12.6% [at 30.8 µM],–,–,–,–
CC(=O)Nc1ccc(NC(=S)NC(=O)/C=C/c2ccco2)cc1,inactive,–,inactive,–,–,inactive,inactive,inactive,–
COc1ccc(-n2c(C)cc(/C=C3\SC(=O)NC3=O)c2C)cc1,inactive,–,inactive,–,–,inactive,inactive,inactive,–
Oc1ccccc1CNc1ccc(OC(F)(F)F)cc1,inactive,–,inactive,–,–,inactive,inactive,inactive,–
O=C(Nc1ccc(Br)cc1C(=O)O)c1ccc2c(c1)C(=O)N(Cc1ccccc1)C2=O,inactive,–,inactive,–,–,inactive,inactive,inactive,–
CCOP(=O)(OCC)C(Cc1ccc(OC)c(OC)c1)N=C(c1ccccc1)c1ccccc1 (stereo not given),inactive,"4.61% [at 17.1 µM, percent relative to cAMP agonist control]",inactive,-11.3% [at 30.8 µM],17.1% [at 30.8 µM],–,–,–,–
Cc1ccc(C)c(N2CCN(C(=O)c3cccn4c(=O)c5ccccc5nc34)CC2)c1,inactive,–,inactive,–,–,inactive,inactive,inactive,–
